Data taken from PubChem BioAssay (NCI).
Several values for one entry are separate records, joined by “and”; a condition that tells them apart may be missing. Identical values can stand only once. The panel holds about 83,000 compounds, 20% with a hit somewhere; the sample as a whole holds those more often.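 48-hour exposure, single concentration, 96-well plates; percent growth endpoint where 0 means no net growth. Active: below 10.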 Activity calls are given as the source filed them.

What follows are compounds tested on M14 melanoma (assay: NCI-60 one-dose screen, 48 h (100 = growth as untreated, 0 = no growth, -100 = all killed)). Details: 10 µM unless noted.
`Cn1ncc2cc3c(Nc4ccc(Cl)cc4)cccc3nc21` was tested, and the growth was 104% (inactive).
For `O=Nc1ccc(Nc2ccccc2)cc1`, the growth was 89.7% (inactive).
In the case of `CCC(C)(c1ccc(O)c(C)c1)c1ccc(O)c(C)c1`, the growth is reported as 91.6% (inactive).
`O=C1c2ccccc2CCC1(Br)Br` was tested, and the growth was 5.66% (active).
In the case of `C=C1N(C)c2ccc(Cl)cc2C1(C)C`, the growth is reported as 72.2% (inactive).
With `O=c1[nH]cc(/C=N\Nc2ccccc2)c(=O)[nH]1` the growth was 50.8% (inactive).
In the case of `Cc1cc(Cl)ccc1NC(=O)/C(Cl)=C1/Sc2ccccc2NC1=O`, the growth is reported as 83.8% (inactive).
`CN(C)CCNc1cccc2sc3ccc(O)cc3c(=O)c12` was tested, and the growth was 53.8% (inactive).
In the case of `N#CC(=C1C=CC(=NO)C=C1)c1ccccc1`, the growth is reported as -36.5% (active).
In the case of `CCOC(=O)[C@]1(Br)CC[C@@]1(Br)C(=O)OCC`, the growth is reported as 86.6% (inactive).
In the case of `O=C(CNS(=O)(=O)Cc1ccccc1)NNc1ccccc1`, the growth is reported as 31.1% (inactive).
In the case of `COc1cccc(C(c2cc3c(cc2O)OCO3)N2CCOCC2)c1OC` (stereo unspecified), the growth is reported as 104% (inactive).
With `N#C/C(=C/N1C(=O)/C(=C/c2ccc([N+](=O)[O-])cc2)SC1=S)c1nc2ccccc2s1` the growth was 94.6% (inactive).
With `Nc1nc(N)c2cc(Sc3ccc4ccccc4c3)ccc2n1` the growth was 16.4% (inactive).
`O=C1c2cccc3cc([N+](=O)[O-])cc(c23)C(=O)N1CCN1CCCC1` was tested, and the growth was 0.262% (active).
`O=S(=O)(c1cc(Cl)ccc1O)c1cc(Cl)ccc1O` was tested, and the growth was 75.8% (inactive).
With `COc1cc(N)ccc1Nc1c2ccccc2nc2ccccc12` the growth was 94.1% (inactive).
With `O=C1C=CC(=O)N1c1ccc(N2C(=O)C=CC2=O)cc1` the growth was 98.3% (inactive).
`CCC(=O)Oc1ccc(/C=N/NC(N)=S)nc1` was tested, and the growth was 9.1% (active).
`O=[N+]([O-])c1cc(S(=O)(=O)Nc2ccccc2)ccc1Cl` was tested, and the growth was 88.7% (inactive).
With `Cn1c2nc3ccccc3c-2nc2ccccc21` the growth was 108% (inactive) and 100% (inactive).
